# Assay results: PubChem BioAssay (Tox21)
# Inconclusive results are not listed. Unmarked numbers belong to inactive results. Calls come from the whole dose curve; as a rule, active = well fitted cell-killing curve with a large enough effect in the repeat runs; inconclusive = weak or mixed curves, or effect the other way; inactive = flat fitted curve, though single readings scatter.
# Test: qHTS RealTime-Glo MT Cell Viability Assay in HepG2 cells - 40 hour (AID 1224870); note: nearly all actives have a fitted effect of over 50% in size
# Details: RealTime-Glo luminescence; series mostly up to 76.8 µM; activity change, negative = cytotoxic: at the top concentration
# Excerpt: National Center for Advancing Translational Sciences [NCATS]
# NIH Chemical Genomics Center [NCGC]
# U.S. Environmental Protection Agency [EPA]
# National Institutes of Environmental Health Sciences [NIEHS]
# National Toxicology Program [NTP]
# U.S. Food and Drug Administration [FDA]
# Measure of cell viability is critical in the cell-base assay. Analysis of cell viability is necessary for the characterization of cell responses to cytotoxic drugs and environmental stress. A RealTime-Glo MT Cell Viability Assay to monitor cell viability in real time of continues cell culture during 40 hours of compound treatment was used to screen Tox21 10K library compounds in HepG2 cells. The RealTime-Glo MT Cell Viability Assay is a nonlytic, homogeneous, bioluminescent method to measure cell viability in real time using a simple, plate-based method. The assay involves adding NanoLuc luciferase and a cell-permeant prosubstrate to cells in culture. Viable cells reduce the proprietary prosubstrate to generate a substrate for NanoLuc luciferase. This substrate diffuses from cells into the surrounding culture medium, where it is rapidly used by the NanoLuc Enzyme to produce a luminescent signal. The signal correlates with the number of viable cells, making the assay well suited for cytotoxicity studies.
# Tox21 Assay Protocol Summary:
# The mixture of HepG2 cell suspension and reagents were dispensed at 600cells/6 ul/well in 1536-well tissue culture treated black solid bottom plates using a Multidrop dispenser. After the assay plates were incubated at a 37 C/5% CO2 incubator for 5 hours, 23 nL of compounds dissolved in DMSO, positive and negative controls was transferred to the assay plate by a pintool work station. The plates were incubated at 37 C for 40 hours. The luminescence intensity were measured at 0h, 8h, 16h, 24h, 32h and 40h time points using ViewLux plate reader during compound treatment.
# % is set by controls: 0 for no effect and ±100 for the full control effect.
row,Compound,"activity change, negative = cytotoxic"
1,Nc1ccc(S(=O)(=O)NC(=O)c2ccccc2)cc1,-0.0089% [at 35.3 µM]
2,CC(C)(CO)[C@@H](O)C(=O)NCCCO,2.78% [at 35.3 µM]
3,Cc1cc(C)cc([N+](=O)[O-])c1,-4.53%
4,Cc1nc([N+](=O)[O-])cn1-c1ccc([N+](=O)[O-])cc1,1.46% [at 35.3 µM]
5,CC(C)c1ccccc1O,-0.408%
6,C=CCOCC(O)CCl (stereo not given),0.604%
7,O=c1[nH]c(=O)c2ccccc2o1,-0.0871% [at 35.3 µM]
8,O=C(Oc1ccccc1C(=O)O)c1ccccc1O,1.82% [at 35.3 µM]
9,CC(C)=CC(C)(C)C,-2.31%
10,O=[Si]=O,1.13%
11,FC(F)(F)/C(=N\OCC1OCCO1)c1ccc(Cl)cc1,1.07%
12,CCOC(=O)CC(CC(=O)OCC)(OC(C)=O)C(=O)OCC,2.83%
13,O=CO,17.5% [at 6.97 µM]
14,O=c1[nH]c(=O)c2[nH]c(=O)[nH]c2[nH]1,0.76% [at 6.97 µM]
15,CCC(CO)CO,-0.218%
16,CCOC(=O)CCCCCCCCC(=O)OCC,3.97%
17,CC(=O)Nc1ccc(C)cc1,-0.453%
18,CCCCC(CC)C(=O)OC(C)C (stereo not given),2.78%
19,Cc1cccc(C(=O)O)c1[N+](=O)[O-],1.36%
20,COC(=O)CCC(=O)O,0.848%

row,Compound,"activity change, negative = cytotoxic"
1,CC(C)CCCCCCOC(=O)C1CCCCC1C(=O)OCCCCCCC(C)C (stereo not given),-2.11%
2,COc1ccc(NS(=O)(=O)c2ccc(N)cc2)nn1,2.08% [at 35.3 µM]
3,CCCCCCCCOC(C)=O,0.436%
4,CC(=O)N1CCN(c2ccc(O)cc2)CC1,0.574% [at 35.3 µM]
5,C=C[Si](C)(C)O[Si](C)(C)C=C,3.7%
6,Nc1ccc(C(=O)OCC(O)CO)cc1 (stereo not given),-1.28% [at 35.3 µM]
7,O=c1cc(O)c(Cl)c[nH]1,0.726% [at 35.3 µM]
8,O=C(O)c1ccccc1C(=O)Nc1ccc(S(=O)(=O)Nc2nccs2)cc1,-0.419% [at 35.3 µM]
9,CCOC(=O)CC#N,-0.0166%
10,CC(C)COC(=O)COc1ccc(Cl)cc1Cl,0.537%
11,C=CCOc1cc(Cl)ccc1C(=O)NCCN(CC)CC,0.39% [at 35.3 µM]
12,COc1ccc(OC)c(NC(=O)CC(C)=O)c1,1.17%
13,CCN(CC)C(=O)C1CN2CCc3cc(OC)c(OC)cc3C2CC1OC(C)=O (stereo not given),-0.754% [at 35.3 µM]
14,CCc1nccnc1C,1.47%
15,Cc1ccccc1C,0.587%
16,Oc1ccccc1Cc1ccccc1O,-2.22%
17,CCC(O)C(C)(C)C (stereo not given),-0.623%
18,CCCCCCCCC(=O)OCC,-7.48%
19,O=C(O)/C=C/c1ccccc1,0.765%
20,O=CN1CCOCC1,-1.91%
